# A number with no mark means an inactive call. The list shows a part of the results. The source made the active and inactive calls. Cut-off read from the data, not from the text of the source, unless noted: active = inhibition above about 25%; inactive = the rest.
# Columns and labels:
# [1] = target: Nuclear receptor coactivator 3 (Homo sapiens) (UniProt Q9Y6Q9); test: NCOA3 GAL4-fusion reporter inhibition – cell-based, luminescence, quadruplicate, confirmation (AID 588792;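 active = mean inhibition over 43.08%, the solvent-only control mean plus 3 SD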;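 note: 0% = DMSO treated cells and 100% = gossypol at 36 µM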); settings: HEK293 GAL4-SRC3 luciferase reporter, at 3.6 µM, active compounds read high
# [2] = tested on: transactivating tegument protein VP16 (Human herpesvirus 1), Gal4-VP16 luciferase reporter; test: repression of VP16-driven luciferase reporter – cell-based, luminescence, high throughput, counter-screen for SRC3 inhibitor project (AID 588794; in the data active = inhibition above about 30%); settings: mammalian cells, at 3.6 µM, active compounds read high
# [3] = target: Nuclear receptor coactivator 1 (Homo sapiens) (UniProt Q15788); test: NCOA1 GAL4-fusion reporter inhibition – cell-based, luminescence, quadruplicate, confirmation (AID 588820;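 active = mean inhibition above 46.68%, the untreated control wells mean plus 3 SD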;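 note: 0% = DMSO wells and 100% = gossypol 36 µM treated wells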); settings: HEK293 GAL4-SRC1 luciferase reporter, at 3.6 µM, active compounds read high
# [4] = repression of VP16-driven luciferase reporter – cell-based, luminescence, high throughput, counter-screen for SRC1 inhibitor project (AID 588824); settings: cell-based VP16 transactivation luciferase luminescence; at 3.6 µM; active compounds read high
# [5] = StAR promoter reporter inhibitors, counter-screen for LRH-1 inverse agonist project, cell-based, luminescence, high throughput (AID 651611; in the data active = inhibition above about 28%); settings: StAR promoter luciferase reporter counterscreen, at 3.6 µM, active compounds read high
# [6] = target: Nuclear receptor subfamily 5 group A member 2 (Homo sapiens) (UniProt O00482); test: NR5A2 activity suppression in reporter cells – cell-based, luminescence, confirmation (AID 651613; in the data active = inhibition above about 42%;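 note: HEK293T cells co-transfected with LRH-1 and StAR promoter luciferase reporter; 0% = vehicle wells and 100% = parental cells lacking receptor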); settings: cell-based LRH-1 luciferase reporter, inverse agonism; at 3.6 µM; active compounds read high
# [7] = target: Steroidogenic factor 1 (Homo sapiens) (UniProt Q13285); test: inverse agonism at SF1 nuclear receptor – cell-based, luminescence, high throughput, counter-screen for LRH-1 inverse agonist project (AID 651614; in the data active = inhibition above about 44%;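 note: cells cotransfected with StAR promoter reporter and SF1 expression vector; 0% = vehicle on cells with receptor and 100% = vehicle on cells lacking receptor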); settings: cell-based SF1 luciferase reporter, at 3.6 µM, active compounds read high
# [8] = compounds suppressing VP16-driven luciferase signal – cell-based, luminescence, high throughput, counter-screen for LRH-1 inverse agonist project (AID 651615; in the data active = inhibition above about 33%); settings: Gal4-VP16 luciferase reporter cells, at 3.6 µM, active compounds read high
# [9] = target: Photoreceptor-specific nuclear receptor (Homo sapiens) (UniProt Q9Y5X4); test: retest of NR2E3-NCOR disrupting agonists – cell-based, luminescence, CHO-S two-hybrid, confirmation (AID 624378;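 active = average inhibition above a cutoff equal to the mean inhibition of all tested compounds plus one SD, cut at about 70% in these data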;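 note: 0% = DMSO in NR2E3 cells and 100% = DMSO in cells lacking NR2E3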); settings: CHO-S mammalian two-hybrid NR2E3-NCOR, luciferase luminescence; at 3.98 µM; active compounds read high
# [10] = nonselective effects on VP16 transactivation – cell-based, luminescence, CHO-S, high throughput, counter-screen for NR2E3 agonist project, confirmation (AID 624379;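 active = mean inhibition above a cutoff equal to the average over all tested compounds plus one standard deviation, cut at about 70% in these data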;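 note: 0% = DMSO with VP16-transfected cells and 100% = DMSO with cells lacking VP16; higher means less reporter light so more repression of VP16 activity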); settings: CHO-S GAL4-VP16 luciferase reporter, at 3.98 µM, active compounds read high
# [11] = tested on: transactivating tegument protein VP16 (Human herpesvirus 1); test: compounds suppressing VP16-driven luciferase signal – cell-based, luminescence, single concentration, counter-screen for SRC2 inhibitor project (AID 652007; in the data active = inhibition above about 36%); settings: cell-based VP16 transactivation luciferase reporter, at 8.9 µM, active compounds read high
# [12] = target: Nuclear receptor coactivator 2 (Homo sapiens) (UniProt Q15596); test: inhibition of GAL4-SRC2 driven luciferase expression – cell-based, luminescence, HEK293, triplicate, confirmation (AID 652008;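 active = mean inhibition above 46.5%, the solvent-only control mean plus 3 SD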;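 note: 0% = DMSO-treated cells and 100% = Gossypol at 36 µM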); settings: HEK293 GAL4-SRC2 luciferase reporter, at 8.9 µM, active compounds read high
# [13] = VP16-driven transactivation reporter suppression – cell-based, luminescence, HEK293, counter-screen for COUP-TFII antagonist project (AID 687007; in the data active = inhibition above about 13%); settings: HEK293 Gal4-VP16 luciferase reporter, at 8.5 µM, active compounds read high
# [14] = target: COUP transcription factor 2 (Homo sapiens) (UniProt P24468); test: retest of COUP-TFII reporter suppressors – cell-based, luciferase reporter, HEK293, triplicate, confirmation (AID 687008;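 active = mean inhibition over three repeats above a set limit taken from the earlier primary screen, cut at about 38% in these data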;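 note: 100% = cells given the luciferase reporter alone without the COUP-TF2 vector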); settings: HEK293 NGFI-A luciferase reporter, luminescence; at 8.5 µM; active compounds read high
# Sequence of COUP transcription factor 2 (Homo sapiens) (P24468 whole entry, looked up): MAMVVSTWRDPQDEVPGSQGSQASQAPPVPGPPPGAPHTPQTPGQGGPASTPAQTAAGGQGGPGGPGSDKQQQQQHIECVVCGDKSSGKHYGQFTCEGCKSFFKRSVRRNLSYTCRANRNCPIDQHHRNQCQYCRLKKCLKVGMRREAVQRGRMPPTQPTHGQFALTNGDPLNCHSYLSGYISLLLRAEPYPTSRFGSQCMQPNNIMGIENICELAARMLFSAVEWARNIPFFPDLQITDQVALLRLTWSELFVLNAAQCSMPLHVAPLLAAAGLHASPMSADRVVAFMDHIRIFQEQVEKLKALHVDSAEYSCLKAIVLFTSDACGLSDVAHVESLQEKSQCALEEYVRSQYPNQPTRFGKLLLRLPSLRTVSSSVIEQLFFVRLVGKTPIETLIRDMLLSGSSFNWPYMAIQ
# Sequence of Nuclear receptor coactivator 3 (Homo sapiens) (Q9Y6Q9 whole entry, looked up, the tested form may be a part): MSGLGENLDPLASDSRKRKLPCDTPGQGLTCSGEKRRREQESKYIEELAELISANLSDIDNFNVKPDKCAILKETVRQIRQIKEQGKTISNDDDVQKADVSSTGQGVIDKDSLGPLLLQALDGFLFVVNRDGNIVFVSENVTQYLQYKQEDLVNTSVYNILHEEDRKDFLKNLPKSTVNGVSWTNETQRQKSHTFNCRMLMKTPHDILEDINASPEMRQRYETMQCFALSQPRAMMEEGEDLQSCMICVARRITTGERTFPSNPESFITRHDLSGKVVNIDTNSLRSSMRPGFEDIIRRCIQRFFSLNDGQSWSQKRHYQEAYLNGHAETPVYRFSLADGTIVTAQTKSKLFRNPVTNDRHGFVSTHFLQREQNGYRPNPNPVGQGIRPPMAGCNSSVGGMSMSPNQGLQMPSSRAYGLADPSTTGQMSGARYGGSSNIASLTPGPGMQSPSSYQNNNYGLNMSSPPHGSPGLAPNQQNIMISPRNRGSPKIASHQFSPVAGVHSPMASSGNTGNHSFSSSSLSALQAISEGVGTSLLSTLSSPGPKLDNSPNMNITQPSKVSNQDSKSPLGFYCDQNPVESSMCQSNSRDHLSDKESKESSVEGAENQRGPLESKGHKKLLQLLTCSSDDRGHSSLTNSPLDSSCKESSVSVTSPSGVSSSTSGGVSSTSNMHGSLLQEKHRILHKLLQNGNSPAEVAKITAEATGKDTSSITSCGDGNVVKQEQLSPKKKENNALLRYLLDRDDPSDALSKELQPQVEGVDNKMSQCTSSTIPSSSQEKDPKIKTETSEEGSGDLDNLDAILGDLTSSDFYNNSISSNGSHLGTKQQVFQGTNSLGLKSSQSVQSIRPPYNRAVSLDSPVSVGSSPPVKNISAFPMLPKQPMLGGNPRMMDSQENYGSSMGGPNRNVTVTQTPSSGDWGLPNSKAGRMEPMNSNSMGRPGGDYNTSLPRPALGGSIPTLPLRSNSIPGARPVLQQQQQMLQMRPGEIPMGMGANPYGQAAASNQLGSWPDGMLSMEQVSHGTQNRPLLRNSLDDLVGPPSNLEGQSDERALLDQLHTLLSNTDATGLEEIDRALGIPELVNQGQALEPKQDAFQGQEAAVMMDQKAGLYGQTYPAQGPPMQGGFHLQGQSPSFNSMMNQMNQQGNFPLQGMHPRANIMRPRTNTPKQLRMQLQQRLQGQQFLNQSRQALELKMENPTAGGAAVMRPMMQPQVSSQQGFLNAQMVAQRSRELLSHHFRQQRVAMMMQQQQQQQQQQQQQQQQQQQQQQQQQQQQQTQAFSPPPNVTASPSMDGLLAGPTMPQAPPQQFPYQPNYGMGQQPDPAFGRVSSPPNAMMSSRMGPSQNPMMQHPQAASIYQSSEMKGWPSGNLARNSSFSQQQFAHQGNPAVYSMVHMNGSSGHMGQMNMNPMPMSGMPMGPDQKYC
# Sequence of Nuclear receptor subfamily 5 group A member 2 (Homo sapiens) (O00482 whole entry, looked up): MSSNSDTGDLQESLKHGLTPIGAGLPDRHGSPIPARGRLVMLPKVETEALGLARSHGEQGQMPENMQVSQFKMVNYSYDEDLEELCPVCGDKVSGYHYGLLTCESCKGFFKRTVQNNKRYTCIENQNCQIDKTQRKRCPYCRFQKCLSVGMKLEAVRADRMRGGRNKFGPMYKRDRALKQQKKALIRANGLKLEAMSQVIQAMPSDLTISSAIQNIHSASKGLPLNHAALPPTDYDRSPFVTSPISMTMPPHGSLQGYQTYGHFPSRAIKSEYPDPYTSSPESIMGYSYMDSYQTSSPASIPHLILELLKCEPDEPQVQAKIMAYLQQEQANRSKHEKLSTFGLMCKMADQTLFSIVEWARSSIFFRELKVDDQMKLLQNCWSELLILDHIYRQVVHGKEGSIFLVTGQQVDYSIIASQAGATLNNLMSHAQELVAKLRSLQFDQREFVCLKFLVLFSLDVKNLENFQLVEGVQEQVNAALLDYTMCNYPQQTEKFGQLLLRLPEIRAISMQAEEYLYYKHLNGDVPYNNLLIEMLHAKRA
# Sequence of Nuclear receptor coactivator 1 (Homo sapiens) (Q15788 whole entry, looked up, the tested form may be a part): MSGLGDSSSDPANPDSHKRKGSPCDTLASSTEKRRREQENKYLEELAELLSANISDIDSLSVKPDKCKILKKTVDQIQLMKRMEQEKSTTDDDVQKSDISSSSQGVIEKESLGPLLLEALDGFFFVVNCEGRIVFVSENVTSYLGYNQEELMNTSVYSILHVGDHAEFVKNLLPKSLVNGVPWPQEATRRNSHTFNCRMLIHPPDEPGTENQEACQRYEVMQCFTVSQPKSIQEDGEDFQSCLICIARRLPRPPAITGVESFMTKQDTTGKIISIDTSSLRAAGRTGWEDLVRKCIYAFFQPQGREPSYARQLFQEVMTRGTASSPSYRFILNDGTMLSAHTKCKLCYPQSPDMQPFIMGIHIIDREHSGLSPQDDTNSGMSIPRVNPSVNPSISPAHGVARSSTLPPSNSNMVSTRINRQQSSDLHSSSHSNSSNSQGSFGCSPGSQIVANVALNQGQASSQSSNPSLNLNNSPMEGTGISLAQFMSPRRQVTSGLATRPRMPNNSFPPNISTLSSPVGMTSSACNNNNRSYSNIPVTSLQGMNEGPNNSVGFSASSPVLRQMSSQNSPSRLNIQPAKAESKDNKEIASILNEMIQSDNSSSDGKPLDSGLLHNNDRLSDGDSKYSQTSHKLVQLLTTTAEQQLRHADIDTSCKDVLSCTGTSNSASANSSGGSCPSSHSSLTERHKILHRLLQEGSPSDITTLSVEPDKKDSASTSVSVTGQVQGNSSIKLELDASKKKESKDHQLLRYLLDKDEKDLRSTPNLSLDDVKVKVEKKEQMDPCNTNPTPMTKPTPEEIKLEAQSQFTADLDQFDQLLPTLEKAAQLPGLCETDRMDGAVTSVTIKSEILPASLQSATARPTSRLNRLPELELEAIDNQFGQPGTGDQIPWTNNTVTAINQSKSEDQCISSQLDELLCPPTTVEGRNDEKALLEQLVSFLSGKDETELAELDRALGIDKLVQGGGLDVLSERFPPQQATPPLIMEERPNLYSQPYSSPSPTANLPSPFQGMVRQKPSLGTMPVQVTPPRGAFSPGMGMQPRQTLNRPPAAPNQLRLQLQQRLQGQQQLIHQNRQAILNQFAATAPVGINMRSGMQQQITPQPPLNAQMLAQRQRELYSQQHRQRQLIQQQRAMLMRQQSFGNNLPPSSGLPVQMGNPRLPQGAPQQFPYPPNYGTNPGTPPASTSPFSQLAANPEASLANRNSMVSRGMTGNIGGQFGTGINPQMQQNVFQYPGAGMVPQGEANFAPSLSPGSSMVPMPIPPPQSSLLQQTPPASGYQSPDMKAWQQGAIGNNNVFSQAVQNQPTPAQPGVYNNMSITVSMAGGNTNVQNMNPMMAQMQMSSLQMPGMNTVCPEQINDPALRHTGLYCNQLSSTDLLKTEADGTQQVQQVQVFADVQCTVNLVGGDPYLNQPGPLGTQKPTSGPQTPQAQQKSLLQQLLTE
# Sequence of Steroidogenic factor 1 (Homo sapiens) (Q13285 whole entry, looked up, the tested form may be a part): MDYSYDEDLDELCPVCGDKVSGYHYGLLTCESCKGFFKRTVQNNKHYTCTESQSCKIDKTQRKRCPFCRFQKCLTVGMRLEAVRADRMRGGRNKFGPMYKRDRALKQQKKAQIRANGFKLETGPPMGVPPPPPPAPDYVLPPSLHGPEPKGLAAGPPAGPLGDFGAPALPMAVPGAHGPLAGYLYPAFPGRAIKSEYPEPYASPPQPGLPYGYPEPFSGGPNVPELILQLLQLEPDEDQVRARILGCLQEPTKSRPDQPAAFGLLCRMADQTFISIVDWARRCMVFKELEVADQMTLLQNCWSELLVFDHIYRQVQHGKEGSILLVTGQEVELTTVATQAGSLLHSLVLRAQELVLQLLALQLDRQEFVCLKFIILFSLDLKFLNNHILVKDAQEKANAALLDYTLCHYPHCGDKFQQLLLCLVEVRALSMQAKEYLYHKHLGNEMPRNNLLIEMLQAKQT
# Sequence of Photoreceptor-specific nuclear receptor (Homo sapiens) (Q9Y5X4 whole entry, looked up): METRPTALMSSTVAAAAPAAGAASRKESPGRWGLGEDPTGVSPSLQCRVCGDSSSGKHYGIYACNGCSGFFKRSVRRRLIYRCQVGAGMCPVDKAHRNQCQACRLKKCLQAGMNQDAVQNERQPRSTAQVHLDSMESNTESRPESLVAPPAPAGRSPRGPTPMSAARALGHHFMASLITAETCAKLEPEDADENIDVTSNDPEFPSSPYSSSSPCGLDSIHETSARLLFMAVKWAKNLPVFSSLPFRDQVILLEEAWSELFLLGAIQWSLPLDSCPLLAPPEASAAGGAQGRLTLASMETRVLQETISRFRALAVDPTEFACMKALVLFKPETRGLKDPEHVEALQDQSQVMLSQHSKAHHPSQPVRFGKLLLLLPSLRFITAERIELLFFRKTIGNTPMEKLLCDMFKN
compound,measurement,setting,value
Cc1cccc(C)c1-n1nnnc1C(c1cc2ccccc2o1)N1CCC(n2c(=O)[nH]c3ccccc32)CC1 (stereo not drawn),inhibition,[1],23.8%
same,inhibition,[2],41.3% (active)
same,inhibition,[3],7.31%
same,inhibition,[4],25.9% (active)
COc1ccc(-[n+]2c(-c3ccccc3)cc(-c3ccc(C)cc3)cc2-c2ccccc2)cc1,inhibition,[1],85.5% (active)
same,inhibition,[2],87.3% (active)
same,inhibition,[3],71.9% (active)
same,inhibition,[4],88.3% (active)
same,inhibition,[5],82.7% (active)
same,inhibition,[6],111% (active)
same,inhibition,[7],96.9% (active)
same,inhibition,[8],98.2% (active)
COc1ccc(-n2nnnc2C(CCc2ccccc2)N2CCC(n3c(=O)[nH]c4ccccc43)CC2)cc1 (stereo not drawn),inhibition,[1],25.2%
same,inhibition,[2],8.54%
same,inhibition,[3],2.43%
same,inhibition,[4],9.95%
same,inhibition,[5],48.7% (active)
same,inhibition,[6],28.1%
same,inhibition,[7],30.3%
same,inhibition,[8],33.6% (active)
O=c1[nH]c2ccccc2n1C1CCN(C(CCc2ccccc2)c2nnnn2C2CCCCC2)CC1 (stereo not drawn),inhibition,[1],11.8%
same,inhibition,[2],12.5%
same,inhibition,[3],2.31%
same,inhibition,[4],-5.85%
CN1CCN(c2ncnc3ccc(Br)cc23)CC1,inhibition,[1],42.3%
same,inhibition,[2],37.6% (active)
same,inhibition,[3],31.2%
same,inhibition,[4],33.4% (active)
N=c1c2c(n(Cc3ccc(Cl)cc3Cl)c3c1CCC3)CCCC2,inhibition,[1],43.5% (active)
same,inhibition,[2],62.9% (active)
same,inhibition,[3],41.2%
same,inhibition,[4],63.4% (active)
COC(=O)[C@]12OC[C@]34C([C@@H](O)[C@@H]1O)[C@]1(C)CC(=O)C(O)=C(C)[C@@H]1C[C@H]3OC(=O)[C@H](O)[C@@H]24 (stereo partly drawn),inhibition,[1],71.6% (active)
same,inhibition,[2],64.2% (active)
same,inhibition,[3],-32.4%
same,inhibition,[4],68.8% (active)
c1ccc(-c2cc(-c3ccccc3)[n+](-c3ccccc3)c(-c3ccccc3)c2)cc1,inhibition,[1],61.7% (active)
same,inhibition,[2],75.9% (active)
same,inhibition,[3],49.1% (active)
same,inhibition,[4],81.6% (active)
same,inhibition,[5],69.6% (active)
same,inhibition,[6],104% (active)
same,inhibition,[7],81.3% (active)
same,inhibition,[8],89.4% (active)
O=c1[nH]c2ccccc2n1C1CCN(C(c2nnnn2-c2ccc3c(c2)OCCO3)C2CC2)CC1 (stereo not drawn),inhibition,[1],25.1%
same,inhibition,[2],23.5%
same,inhibition,[3],-8.7%
same,inhibition,[4],22%
O=c1[nH]c2ccccc2n1C1CCN(C(c2ccccc2OC(F)(F)F)c2nnnn2-c2ccc3c(c2)OCCO3)CC1 (stereo not drawn),inhibition,[1],27.6%
same,inhibition,[2],-1.84%
same,inhibition,[3],-23.1%
same,inhibition,[4],-0.24%
same,inhibition,[5],61.8% (active)
same,inhibition,[6],37.3%
same,inhibition,[7],43.7% (active)
same,inhibition,[8],39.8% (active)
CC[n+]1c(/C=C/N(C)c2ccccc2)sc2ccc(Cl)cc21,inhibition,[1],28.9%
same,inhibition,[2],46.1% (active)
same,inhibition,[3],30.4%
same,inhibition,[4],48.8% (active)
same,inhibition,[5],23.7%
same,inhibition,[6],83.7% (active)
same,inhibition,[7],73.4% (active)
same,inhibition,[8],75% (active)
CCC(C)(O)C(=O)OC1C(=O)OC2CC3C(C)=CC(=O)C(O)C3(C)C3C4(O)OCC23C1C(C)C4O (stereo not drawn),inhibition,[1],97.1% (active)
same,inhibition,[2],96.7% (active)
same,inhibition,[3],94.3% (active)
same,inhibition,[4],96.4% (active)
same,inhibition,[9],98.7% (active)
same,inhibition,[10],86.9% (active)
same,inhibition,[5],96.1% (active)
same,inhibition,[6],109% (active)
same,inhibition,[7],97.6% (active)
same,inhibition,[8],96.8% (active)
same,inhibition,[11],80.7% (active)
same,inhibition,[12],74.8% (active)
same,inhibition,[13],31.2% (active)
same,inhibition,[14],90.8% (active)
Cc1ccccc1-[n+]1c(-c2ccccc2)cc(-c2ccccc2)cc1-c1ccccc1,inhibition,[1],69.8% (active)
same,inhibition,[2],86% (active)
same,inhibition,[3],71.6% (active)
same,inhibition,[4],84.6% (active)
same,inhibition,[5],83.2% (active)
same,inhibition,[6],109% (active)
same,inhibition,[7],95.3% (active)
same,inhibition,[8],94.7% (active)
CC1=CC2OC3CC4OC(=O)C=CC=CC(=O)OCCC(C)C(O)C(=O)OCC2(CC1O)C4(C)C31CO1 (stereo not drawn),inhibition,[1],98% (active)
same,inhibition,[2],96.8% (active)
same,inhibition,[3],96.8% (active)
same,inhibition,[4],95.6% (active)
COc1cc2cc(C(=O)N3CC(COS(C)(=O)=O)c4ccc(O)cc43)[nH]c2c(OC)c1OC (stereo not drawn),inhibition,[1],97.5% (active)
same,inhibition,[2],96.2% (active)
same,inhibition,[3],96% (active)
same,inhibition,[4],95.7% (active)
same,inhibition,[5],98% (active)
same,inhibition,[6],111% (active)
same,inhibition,[7],99.2% (active)
same,inhibition,[8],98.2% (active)
